From PubChem
Rows were chosen to be rich in hits. Some 6.5% of all compounds tested hit in one or more screens of this group.
IL-1B inflam inh – blocks inflammasome-driven IL-1 beta release; activity change, % at 57.5 µM; AID 743279; THP-1 LPS/ATP IL-1B secretion, AlphaLISA, 16 h; hits give low values; 360,000 compounds, 4.7% hits; in the data active = activity change below about -50%; inconclusive = mostly about -30% to -49%; also: % is scaled to controls: 0 for no effect and ±100 for the full control effect
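Secreted IL-1B measured by AlphaLISA bead assay after 16 h compound exposure of THP-1 cells; compounds (final up to 57.5 uM) added 1 h before LPS (250 ng/mL) and ATP (1.25 mM) stimulation; lower signal means less secretion.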
HT1080NT lethal – kills 2HG-producing HT-1080-NT fibrosarcoma cells; 360,000 compounds, 1.6% hits; HT-1080-NT fibrosarcoma viability, CellTiter-Glo ATP luminescence, 48 h; Potency, µM (doses to about 46.1 µM), for inactives: at the highest dose activity, negative = less viability, most hits filed as cytotoxic;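 also: NT is the 2HG producing partner of a matched IDH1 knockdown line; potency is read from the fitted curve at half-maximal effect; 0% = DMSO-treated cells and -100% = media-only wells without cells; nearly all actives have a fitted effect of over 55% in size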
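Fibrosarcoma NT cells, 750 per well in 5% FBS RPMI, were exposed to compound for 48 hours. Viability: CellTiter-Glo luminescence.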
TGFb inhibitor – TGF-b pathway inhibition; Potency, µM (top dose mostly 46.1 µM), inactives show at the highest dose activity, negative = inhibition, actives largely listed as inhibitors; HepG2 CAGA-GFP TGF-b/SMAD3 reporter, GFP fluorescence, 18 h; TGF-beta stimulated, 500 pg/mL final; 410,000 compounds, 1.2% hits; also: potency is read from the fitted curve at half-maximal effect; % is scaled to controls: 0 for no effect and ±100 for the full control effect; nearly all actives have a fitted effect of over 65% in size
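Read-out: total well GFP (ex488/em500-530) summed from mean per-cell fluorescence. Cells: HEPG2 CAGA-GFP, 1% FBS DMEM, 18 h at 37 degrees C with 500 pg/mL final TGF-beta. Unstimulated wells served as the full-inhibition control; stimulated DMSO wells = 0%.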
HepG2 viability – kills HepG2 cells in TGF-b inhibitor counter-screen; 410,000 compounds, 0.76% hits; HepG2 CAGA-GFP viability, ATP luminescence, 18 h; Potency, µM (titrated, usually from 46.1 µM), for the others: at the top dose activity change, negative = cytotoxicity, most hits filed as cytotoxic; AID 588856; also: potency is read from the fitted curve at half-maximal effect
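HepG2 CAGA-GFP cells (1000/well, DMEM with 1% FBS) received compound, then TGF-beta at 500 pg/mL final, and were incubated 18 hours at 37 degrees C. Viability was read by CellTiter-Glo luminescence. Media-only wells were set as complete cell-killing and DMSO as no toxicity.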
Giardia kill – kills Giardia lamblia; Giardia lamblia trophozoite viability; activity change, % at 7.66 µM, hits read low; 340,000 compounds, 0.15% hits; in the data active = activity change below about -80%; inconclusive = between about -30% and that limit;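 also: parasites exposed to compound for two days anaerobically before the ATP read; % is scaled to controls: 0 for no effect and ±100 for the full control effect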
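Killing of trophozoites was scored by loss of ATP luminescence after a 48 hrs anaerobic exposure to compounds at 37 deg C, using 100 cells per well.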
HT1080 IDH1KD tx – toxicity to HT-1080 IDH1 knockdown cells (counter line). 360,000 compounds, 2% hits. Potency, µM (series often up to 46.1 µM), for inactives: at the highest dose activity, negative = toxicity, usual class: cytotoxic. HT-1080 IDH1 knockdown viability, ATP luminescence, 48 h. AID 686971;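 also: potency is read from the fitted curve at half-maximal effect; 0% = DMSO wells and -100% = cell-free medium wells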
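HT-1080-IDH1KD cells (IDH1 knocked down), 750/well in RPMI with 5% FBS, treated with compound 48 h at 37 degrees C. Viability by CellTiter-Glo luminescence, normalised to DMSO and no-cell wells; concentration-response curves classed.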
* = called active by the depositor; i = inactive; ? = inconclusive; . = no result shown; [ ] = remark or other dose. Unless noted, calls follow the shape of the dose curve; as a rule, active = well fitted curve in the direction sought with a large enough effect; inconclusive = small, poorly fitted or top-dose-only effect, or another doubt; inactive = no such curve, though single readings can be large; an effect the other way counts as inactive or inconclusive.

SMILES	IL-1B inflam inh	HT1080NT lethal	TGFb inhibitor	HepG2 viability	Giardia kill	HT1080 IDH1KD tx
CC(Oc1cccc(Cl)c1)C(=O)Nc1nc(-c2ccccn2)cs1 (stereo unspecified)	-101*	?	?	12%	15	-26%
Cc1ccc(C)c(NC(=O)CSc2nnc(CSc3nc(C)cc(C)n3)n2Cc2ccco2)c1	-24	-15%	-3%	-37%	-8	-6%
Cc1ccc2c(c1)C(=O)C(=O)N2Cc1ccc(Br)cc1	54	?	?	-31%	11	23µM*
COC(=O)c1cc2occc2n1CC(=O)Nc1cc(OC)cc(OC)c1	-52*	-7%	-10%	6%	3	0%
Cc1cccc(-n2c3nc(=O)[nH]c(=O)c-3cc3cc([N+](=O)[O-])ccc32)c1	-101*	?	?	-60%	-7	?
COc1cc(C(C)=O)ccc1OCC(=O)Nc1ccc(C)c(S(=O)(=O)N2CCCCCC2)c1	-59*	-22%	?	-31%	-8	-22%
CCCCCOC(=O)Cc1c(O)c2ccccc2[nH]c1=O	0	19%	-6%	4%	-4	21%
CCc1nnc(NC(=O)CSc2nc3cccnc3n2C2CCCCC2)s1	25	?	-15%	-24%	-6	?
CC(=O)Cc1nsc(NC(=O)c2ccc(-c3cc(C(F)(F)F)ccc3Cl)o2)n1	16	11µM*	-8%	-17%	-12	11µM*
CC(C)NC(=O)c1ccc2c(c1)N(Cc1ccccc1)C(=O)C(C)(C)O2	-52*	1%	17%	13%	-20	10%
COC(=O)c1ccc(COc2ccccc2/C=C(\C#N)C(=O)Nc2ccccc2C)cc1	22	8%	4%	-8%	-17	2%
COc1ccc(N2CCN(C(=O)c3cccc(NC(=O)c4ccco4)c3)CC2)cc1	i	-4%	-13%	0%	-1	-8%
COc1ccc(C(=O)/C=C/Nc2cccc(C)n2)cc1OC	-60*	-24%	-5%	-27%	-15	-14%
Cc1oc(-c2cccc(Cl)c2)nc1CN1CCC(C(=O)NCCc2ccc(Cl)cc2)CC1	.	.	-1%	-16%	.	.
COc1cccc(N2CCN(C(=O)c3nc(-c4ccc(Cl)cc4)n4c3CCCCC4)CC2)c1	.	.	16µM*	-38%	.	.
CCCSc1nsc(NC(=O)CC)n1	-17	9%	?	-20%	-15	-4%
CCN(CC)CCN(Cc1cc2ccc(C)cc2[nH]c1=O)C(=S)Nc1ccccc1C(=O)OC	-77*	?	17%	-11%	16	18µM*
Oc1cccc(-c2nc3ccccc3s2)c1	48	?	2%	-7%	-25	?
Cc1ccc(OCC(O)CNCc2ccc(F)cc2)cc1 (stereo unspecified)	-78*	?	?	-9%	?	?
COc1ccc(C(C(=O)NC2CCCCC2)N(C(=O)CCl)c2cccc(Cl)c2)cc1 (stereo unspecified)	-110*	9.2µM*	?	11µM*	2	1.6µM*
Cc1cc(OCC(O)CNC(C)c2ccccc2)ccc1C(C)C (stereo unspecified)	-91*	23µM*	?	-116%	10	18µM*
CCC1CO/C(=C(\C(Cl)=C(Cl)Cl)[N+](=O)[O-])N1 (stereo unspecified)	-61*	-2%	2%	-16%	14	0%
CC(=O)NCCc1ccc(S(=O)(=O)N2CCCC2)cc1	26	6%	0%	1%	5	11%
Cc1cccc2sc(N(CCCN(C)C)C(=O)c3ccc(S(=O)(=O)N4CCc5ccccc5C4)cc3)nc12	?	?	8%	-30%	-1	?
COc1ccc(C(=O)C2CCCN(Cc3cnc(N4CCOCC4)s3)C2)c(OC)c1 (stereo unspecified)	23	-10%	?	-28%	19	-12%
SMILES	IL-1B inflam inh	HT1080NT lethal	TGFb inhibitor	HepG2 viability	Giardia kill	HT1080 IDH1KD tx
COc1ccc(N2C3=C(C(=O)CC(C)(C)C3)C(c3ccccc3OC)C3=C2CC(C)(C)CC3=O)cc1	-86*	-7%	-3%	-32%	8	-11%
COc1ccc(C(=O)c2coc3ccc(O)c(CN4CCCC4)c23)cc1	-23	-12%	-10%	-26%	-15	-4%
COC(=O)[C@@]1(Cc2ccccc2)[C@@H]2C(=CC(=O)[C@H]2CC(=O)C(=O)N(C)C)CN1C(=O)c1ccccc1	-105*	16µM*	?	-51%	-7	21µM*
COc1ccc(NC(=O)Nc2cccc(OC)c2)cc1	-75*	-2%	6%	0%	6	6%
Cc1ccccc1NC(=O)c1nc(S(C)(=O)=O)ncc1N(Cc1ccco1)Cc1sccc1C	.	.	1%	-14%	.	.
Nc1nonc1-c1nc2ccccc2n1CC(=O)Nc1ccccc1C(=O)O	.	.	0%	-4%	.	.
Cc1nc2c(=O)n(C)c(=O)n(C)c2nc1Cl	-99*	9.2µM*	7.1µM*	11µM*	6	5.8µM*
Cc1cc(C)nc(N/N=C/c2cccc(Cl)c2)n1	24	-1%	-6%	7%	-16	-1%
CCc1nnc(NC(=O)Cc2sc(C)nc2-c2ccc(C)cc2)s1	25	-1%	25%	6%	6	2%
O=C(NCCN1CCN(c2cccc(Cl)c2)CC1)C1COc2ccccc2C1 (stereo unspecified)	.	.	.	-47%	.	.
Cc1ccc(Cn2nnnc2CN2CCC(O)(c3cccnc3)CC2)cc1	6	14%	0%	6%	-8	3%
COc1ccc(-c2nnc(SCC(=O)N/N=C/c3ccccc3C(=O)O)n2-c2ccc(Cl)cc2)cc1	0	-1%	-16%	-17%	1	1%
Cc1cccc(NC(=O)Nc2ccc(C)cc2Br)c1	-6	-16%	?	1%	-18	?
Cc1ccc(NC(=O)c2nc(S(=O)(=O)Cc3ccccc3)ncc2Cl)cc1	-103*	18µM*	?	22µM*	-2	6.5µM*
COc1ccc(C(C)=O)cc1CC1(C)C(=O)Nc2ccc(-c3cccc(C(F)(F)F)c3)cc21 (stereo unspecified)	?	?	16µM*	-106%	.	?
CC(=O)C1CCC2C3CCC4=CC(=O)C=CC4(C)C3C(=O)CC12C (stereo unspecified)	-10	11%	8%	-2%	17	13%
Cc1nc2cc(-c3ccc(Cl)cc3)nn2c(NCCN(C)C)c1C	-75*	?	-10%	-31%	-96*	-16%
CSc1ccc(CN2CCC(CO)(Cc3ccc(Cl)cc3)CC2)cc1	-94*	?	22µM*	-156%	10	-23%
O=C1CC[C@@H]2CC(N3CCN(c4ccccc4)CC3)C[C@@H]3CCN1[C@H]23 (stereo partly specified)	-2	6%	-2%	-6%	?	11%
